This is part of a sample that, as a whole, favours compounds with a hit. Of some 79,000 tested, about 15% had one in any assay. A number with no mark means an inactive call. The source made the active and inactive calls. Rule as the data show it: active = growth inhibition above about 70%; inactive = the rest.
Tests used:
[1] = NCI Yeast Anticancer Drug Screen. Data for the rad52 strain (AID 147);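 also: 0% = growth of vehicle-treated control cultures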; conditions: S. cerevisiae rad52 mutant growth inhibition, active compounds read high
Method in brief: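 The repair-mutant yeast strain was incubated with compounds, then growth was read and inhibition derived relative to vehicle.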

[2] = NCI Yeast Anticancer Drug Screen. Data for the wt1 strain (AID 149);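 also: 0% = growth of vehicle-treated wt1 cultures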; conditions: S. cerevisiae wt1 strain (SPY 50644) growth inhibition, active compounds read high
Method in brief: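 wt1 strain grown with compound or vehicle; inhibition taken from the growth difference.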

[3] = NCI Yeast Anticancer Drug Screen. Data for the rad50EPP+ strain (AID 151);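 also: 0% = growth of vehicle-treated control cultures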; conditions: S. cerevisiae rad50 mutant strain, active compounds read high
Method in brief: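 Vehicle-normalised growth inhibition; rad50EPP+ yeast strain, altered in DNA damage repair, compound-treated.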

[4] = NCI Yeast Anticancer Drug Screen. Data for the mgt1 strain (AID 153); conditions: S. cerevisiae mgt1 mutant growth inhibition, active compounds read high
Method in brief: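 Vehicle-normalized growth inhibition is determined in mgt1 yeast, a strain selected for a defined alteration in DNA repair or cell cycle control.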

[5] = NCI Yeast Anticancer Drug Screen. Data for the rad50 strain (AID 155);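 also: 0% = growth of vehicle-only cultures of the same strain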; conditions: S. cerevisiae rad50 strain growth inhibition, active compounds read high
Method in brief: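 DNA repair mutant yeast, compound exposure, growth read-out; inhibition is taken relative to vehicle.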

[6] = NCI Yeast Anticancer Drug Screen. Data for the mec2-1 strain (AID 157); conditions: S. cerevisiae mec2-1 strain, active compounds read high
Method in brief: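 Mutant yeast (mec2-1) grown with compound; growth inhibition relative to vehicle control reported.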

[7] = NCI Yeast Anticancer Drug Screen. Data for the rad14 strain (AID 159);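 also: 0% = growth of vehicle-treated control cultures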; conditions: S. cerevisiae rad14 strain growth inhibition, active compounds read high
Method in brief: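 DNA repair-defective yeast, compound-exposed; % growth inhibition derived by comparison with vehicle-treated controls.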

[8] = NCI Yeast Anticancer Drug Screen. Data for the sgs1 mgt1 strain (AID 161);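 also: 0% = growth of cultures given vehicle only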; conditions: S. cerevisiae sgs1 mgt1 strain, active compounds read high
Method in brief: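 Yeast cells carrying a defined DNA-repair defect were exposed to test compounds. Growth inhibition was measured relative to vehicle-treated controls.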

[9] = NCI Yeast Anticancer Drug Screen. Data for the CLN2oe strain (AID 163);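 also: 0% = growth of vehicle-only control cultures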; conditions: S. cerevisiae CLN2oe strain, active compounds read high
Method in brief: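 Compounds are applied to yeast harbouring a defined cell-cycle control change; reduced growth compared with vehicle-treated controls gives the value.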

[10] = NCI Yeast Anticancer Drug Screen. Data for the cln2 rad14 strain (AID 165);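 also: 0% = growth equal to vehicle treated cultures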; conditions: S. cerevisiae cln2 rad14 strain, active compounds read high
Method in brief: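 Readout is yeast growth inhibition versus vehicle-treated controls, using a strain with cln2 and rad14 alterations exposed to compound.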

[11] = NCI Yeast Anticancer Drug Screen. Data for the bub3 strain (AID 167); conditions: S. cerevisiae bub3 mutant strain, active compounds read high
Method in brief: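 In this screen, a yeast mutant lacking normal mitotic checkpoint function is challenged with compound. Relative growth versus vehicle gives the inhibition value.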

[12] = NCI Yeast Anticancer Drug Screen. Data for the wt2 strain (AID 169);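 also: 0% = growth of vehicle-treated yeast cultures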; conditions: S. cerevisiae wt2 strain growth inhibition, active compounds read high
Method in brief: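 Against vehicle-treated controls, the growth of yeast exposed to each compound was compared, and the inhibition was recorded.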

[13] = NCI Yeast Anticancer Drug Screen. Data for the mlh1 strain (AID 171);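 also: 0% = growth of vehicle-treated control cultures of the same strain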; conditions: S. cerevisiae mlh1 strain growth inhibition, active compounds read high
Method in brief: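 Measured: yeast growth. Reference: vehicle-treated controls. Organism: strain with a defined alteration affecting DNA damage repair or cell cycle control, treated with compound.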

[14] = NCI Yeast Anticancer Drug Screen. Data for the sgs1 strain (AID 173);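 also: 0% = growth of vehicle-only control cultures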; conditions: S. cerevisiae sgs1 mutant, active compounds read high
Method in brief: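 Each compound was added to cultures of the altered yeast strain. Growth was recorded, and inhibition was derived by comparison with vehicle controls.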

[15] = NCI Yeast Anticancer Drug Screen. Data for the mlh1 rad18 strain (AID 175); conditions: S. cerevisiae mlh1 rad18 strain growth inhibition, active compounds read high
Method in brief: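 Genetically defined yeast (DNA repair-deficient) exposed to compounds; growth inhibition determined relative to vehicle.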

[16] = NCI Yeast Anticancer Drug Screen. Data for the rad18 strain (AID 177); conditions: S. cerevisiae rad18 mutant growth inhibition, active compounds read high
Method in brief: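 Vehicle-treated cultures served as the baseline for scoring compound-induced growth inhibition in DNA-repair-mutant yeast.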

[17] = at 5.0 µM (retest, dose inferred, filed as 0.5)
[18] = at 50.0 µM (retest, dose inferred, filed as 5.0)

## Oc1ccc(Cl)cc1Cc1ccccc1
[1]; at 1.2 µM
  growth inhibition: -21%
[1]; at 3.7 µM
  growth inhibition: 4%
[1]; at 11.0 µM
  growth inhibition: 70% (active)
[1]; at 33.0 µM
  growth inhibition: 98% (active)
[1]; at 100.0 µM
  growth inhibition: 98% (active)
[2]; at 1.2 µM
  growth inhibition: -41%
[2]; at 3.7 µM
  growth inhibition: -11%
[2]; at 11.0 µM
  growth inhibition: 60%
[2]; at 33.0 µM
  growth inhibition: 99% (active)
[2]; at 100.0 µM
  growth inhibition: 99% (active)
[3]; at 1.2 µM
  growth inhibition: -52%
[3]; at 3.7 µM
  growth inhibition: -15%
[3]; at 11.0 µM
  growth inhibition: 28%
[3]; at 33.0 µM
  growth inhibition: 95% (active)
[3]; at 100.0 µM
  growth inhibition: 97% (active)
[4]; at 1.2 µM
  growth inhibition: 11%
[4]; at 3.7 µM
  growth inhibition: -2%
[4]; at 11.0 µM
  growth inhibition: 85% (active)
[4]; at 33.0 µM
  growth inhibition: 98% (active)
[4]; at 100.0 µM
  growth inhibition: 99% (active)
[5]; at 1.2 µM
  growth inhibition: -46%
[5]; at 3.7 µM
  growth inhibition: -43%
[5]; [17]
  growth inhibition: 58%
[5]; at 11.0 µM
  growth inhibition: 54%
[5]; at 33.0 µM
  growth inhibition: 98% (active)
[5]; [18]
  growth inhibition: 86% (active)
[5]; at 50.0 µM
  growth inhibition: 92% (active)
[5]; at 100.0 µM
  growth inhibition: 98% (active)
[6]; at 1.2 µM
  growth inhibition: -40%
[6]; at 3.7 µM
  growth inhibition: 5%
[6]; [17]
  growth inhibition: 54%
[6]; at 11.0 µM
  growth inhibition: 77% (active)
[6]; at 33.0 µM
  growth inhibition: 84% (active)
[6]; [18]
  growth inhibition: 83% (active)
[6]; at 50.0 µM
  growth inhibition: 93.7% (active)
[6]; at 100.0 µM
  growth inhibition: 99% (active)
[7]; at 1.2 µM
  growth inhibition: -23%
[7]; at 3.7 µM
  growth inhibition: -23%
[7]; at 11.0 µM
  growth inhibition: 54%
[7]; at 33.0 µM
  growth inhibition: 99% (active)
[7]; at 100.0 µM
  growth inhibition: 99% (active)
[8]; [17]
  growth inhibition: -5%
[8]; [18]
  growth inhibition: 44%
[8]; at 50.0 µM
  growth inhibition: 94.4% (active)
[9]; at 1.2 µM
  growth inhibition: -11%
[9]; at 3.7 µM
  growth inhibition: -30%
[9]; at 11.0 µM
  growth inhibition: 71% (active)
[9]; at 33.0 µM
  growth inhibition: 99% (active)
[9]; at 100.0 µM
  growth inhibition: 99% (active)
[10]; [17]
  growth inhibition: 41%
[10]; [18]
  growth inhibition: 99% (active)
[10]; at 50.0 µM
  growth inhibition: 92.9% (active)
[11]; at 1.2 µM
  growth inhibition: -52%
[11]; at 3.7 µM
  growth inhibition: -18%
[11]; [17]
  growth inhibition: 36%
[11]; at 11.0 µM
  growth inhibition: 70% (active)
[11]; at 33.0 µM
  growth inhibition: 100% (active)
[11]; [18]
  growth inhibition: 99% (active)
[11]; at 50.0 µM
  growth inhibition: 92.5% (active)
[11]; at 100.0 µM
  growth inhibition: 100% (active)
[12]; at 1.2 µM
  growth inhibition: -53%
[12]; at 3.7 µM
  growth inhibition: -16%
[12]; at 11.0 µM
  growth inhibition: 54%
[12]; at 33.0 µM
  growth inhibition: 98% (active)
[12]; at 100.0 µM
  growth inhibition: 98% (active)
[13]; at 1.2 µM
  growth inhibition: 12%
[13]; at 3.7 µM
  growth inhibition: -9%
[13]; at 11.0 µM
  growth inhibition: 69%
[13]; at 33.0 µM
  growth inhibition: 99% (active)
[13]; at 100.0 µM
  growth inhibition: 99% (active)
[14]; at 1.2 µM
  growth inhibition: -23%
[14]; at 3.7 µM
  growth inhibition: -17%
[14]; at 11.0 µM
  growth inhibition: 66%
[14]; at 33.0 µM
  growth inhibition: 98% (active)
[14]; at 100.0 µM
  growth inhibition: 99% (active)
[15]; [17]
  growth inhibition: 29%
[15]; [18]
  growth inhibition: 70% (active)
[15]; at 50.0 µM
  growth inhibition: 93% (active)
[16]; at 1.2 µM
  growth inhibition: -71%
[16]; at 3.7 µM
  growth inhibition: -30%
[16]; at 11.0 µM
  growth inhibition: 54%
[16]; at 33.0 µM
  growth inhibition: 95% (active)
[16]; at 100.0 µM
  growth inhibition: 97% (active)

## C[N+](CCCl)(CCCl)Cc1cccc2cccc([N+](=O)[O-])c12
[1]; at 1.2 µM
  growth inhibition: 31%
[1]; at 3.7 µM
  growth inhibition: 47%
[1]; at 11.0 µM
  growth inhibition: 74% (active)
[1]; at 33.0 µM
  growth inhibition: 92% (active)
[1]; at 100.0 µM
  growth inhibition: 94% (active)
[2]; at 1.2 µM
  growth inhibition: 31%
[2]; at 3.7 µM
  growth inhibition: 9%
[2]; at 11.0 µM
  growth inhibition: 31%
[2]; at 33.0 µM
  growth inhibition: 28%
[2]; at 100.0 µM
  growth inhibition: 39%
[3]; at 1.2 µM
  growth inhibition: 20%
[3]; at 3.7 µM
  growth inhibition: 35%
[3]; at 11.0 µM
  growth inhibition: 80% (active)
[3]; at 33.0 µM
  growth inhibition: 95% (active)
[3]; at 100.0 µM
  growth inhibition: 96% (active)
[4]; at 1.2 µM
  growth inhibition: 3%
[4]; at 3.7 µM
  growth inhibition: 6%
[4]; at 11.0 µM
  growth inhibition: -15%
[4]; at 33.0 µM
  growth inhibition: -5%
[4]; at 100.0 µM
  growth inhibition: 9%
[5]; at 1.2 µM
  growth inhibition: 26%
[5]; at 3.7 µM
  growth inhibition: 44%
[5]; [17]
  growth inhibition: 37%
[5]; at 11.0 µM
  growth inhibition: 67%
[5]; at 33.0 µM
  growth inhibition: 90% (active)
[5]; [18]
  growth inhibition: 85% (active)
[5]; at 50.0 µM
  growth inhibition: 80.1% (active)
[5]; at 100.0 µM
  growth inhibition: 94% (active)
[6]; at 1.2 µM
  growth inhibition: -4%
[6]; at 3.7 µM
  growth inhibition: 10%
[6]; [17]
  growth inhibition: 1%
[6]; at 11.0 µM
  growth inhibition: 10%
[6]; at 33.0 µM
  growth inhibition: 44%
[6]; [18]
  growth inhibition: 56%
[6]; at 50.0 µM
  growth inhibition: 47%
[6]; at 100.0 µM
  growth inhibition: 77% (active)
[7]; at 1.2 µM
  growth inhibition: -9%
[7]; at 3.7 µM
  growth inhibition: -1%
[7]; at 11.0 µM
  growth inhibition: 32%
[7]; at 33.0 µM
  growth inhibition: 88% (active)
[7]; at 100.0 µM
  growth inhibition: 89% (active)
[8]; [17]
  growth inhibition: 15%
[8]; [18]
  growth inhibition: 44%
[8]; at 50.0 µM
  growth inhibition: 39.2%
[9]; at 1.2 µM
  growth inhibition: -8%
[9]; at 3.7 µM
  growth inhibition: -10%
[9]; at 11.0 µM
  growth inhibition: -17%
[9]; at 33.0 µM
  growth inhibition: -13%
[9]; at 100.0 µM
  growth inhibition: -6%
[10]; [17]
  growth inhibition: 17%
[10]; [18]
  growth inhibition: 78% (active)
[10]; at 50.0 µM
  growth inhibition: 74.5% (active)
[11]; at 1.2 µM
  growth inhibition: -20%
[11]; at 3.7 µM
  growth inhibition: -26%
[11]; [17]
  growth inhibition: 9%
[11]; at 11.0 µM
  growth inhibition: -22%
[11]; at 33.0 µM
  growth inhibition: -10%
[11]; [18]
  growth inhibition: 45%
[11]; at 50.0 µM
  growth inhibition: 0.4%
[11]; at 100.0 µM
  growth inhibition: 3%
[12]; at 1.2 µM
  growth inhibition: -10%
[12]; at 3.7 µM
  growth inhibition: -6%
[12]; at 11.0 µM
  growth inhibition: -10%
[12]; at 33.0 µM
  growth inhibition: -1%
[12]; at 100.0 µM
  growth inhibition: 23%
[13]; at 1.2 µM
  growth inhibition: 7%
[13]; at 3.7 µM
  growth inhibition: -2%
[13]; at 11.0 µM
  growth inhibition: -1%
[13]; at 33.0 µM
  growth inhibition: 4%
[13]; at 100.0 µM
  growth inhibition: 21%
[14]; at 1.2 µM
  growth inhibition: 20%
[14]; at 3.7 µM
  growth inhibition: 19%
[14]; at 11.0 µM
  growth inhibition: 41%
[14]; at 33.0 µM
  growth inhibition: 63%
[14]; at 100.0 µM
  growth inhibition: 77% (active)
[15]; [17]
  growth inhibition: 31%
[15]; [18]
  growth inhibition: 81% (active)
[15]; at 50.0 µM
  growth inhibition: 77.4% (active)
[16]; at 1.2 µM
  growth inhibition: 11%
[16]; at 3.7 µM
  growth inhibition: 56%
[16]; at 11.0 µM
  growth inhibition: 91% (active)
[16]; at 33.0 µM
  growth inhibition: 95% (active)
[16]; at 100.0 µM
  growth inhibition: 96% (active)
